# Inconclusive results are not listed. Entries that show only a call come without a potency. Activity calls are given as the source filed them. Unless noted, calls come from the whole dose curve; as a rule, active = well fitted curve in the direction sought with a large enough effect; inconclusive = small, poorly fitted or top-dose-only effect, or another doubt; inactive = no such curve, though single readings can be large; an effect the other way counts as inactive or inconclusive.
# Experiments:
# [1] = biological target: Aldehyde dehydrogenase, mitochondrial (Homo sapiens) (UniProt P05091); assay: qHTS for Inhibitors of the Aldehyde Dehydrogenase Family (ALDH2) Confirmatory screens (AID 2061303; active = well fitted inhibition curve with a large enough effect; title and protocol of this record describe different tests; note: nearly all actives have a fitted effect of over 45% in size; note: potency is the fitted concentration of half-maximal effect)
# [2] = qHTS for Inhibitors of the Aldehyde Dehydrogenase Family (ALDH1A2, ALDH1A3, ALDH2, ALDH3A1) (AID 2061307); note: nearly all actives have a fitted effect of over 50% in size; for potency: test system not described further here; potency is the fitted concentration of half-maximal effect
# [3] = biological target: Retinal dehydrogenase 2 (Homo sapiens) (UniProt O94788); assay: qHTS for Inhibitors of the Aldehyde Dehydrogenase Family (ALDH1A2) Confirmation screens (AID 2061314); note: nearly all actives have a fitted effect of over 65% in size; note: potency is the fitted concentration of half-maximal effect
# [4] = biological target: Retinaldehyde dehydrogenase 3 (Homo sapiens) (UniProt P47895); assay: qHTS for Inhibitors of the Aldehyde Dehydrogenase Family (ALDH1A3) Primary screen (AID 2061315)
# [5] = biological target: Aldehyde dehydrogenase 1A1 (Homo sapiens) (UniProt P00352); assay: qHTS for Inhibitors of the Aldehyde Dehydrogenase Family (ALDH1A1) Confirmatory screens (AID 2061316); note: nearly all actives have a fitted effect of over 65% in size; note: potency is the fitted concentration of half-maximal effect
# [6] = biological target: Retinaldehyde dehydrogenase 3 (Homo sapiens) (UniProt P47895); assay: qHTS for Inhibitors of the Aldehyde Dehydrogenase Family (ALDH1A3) Confirmatory screens (AID 2061311); note: nearly all actives have a fitted effect of over 60% in size; note: potency is the fitted concentration of half-maximal effect
# [7] = biological target: Retinaldehyde dehydrogenase 3 (Homo sapiens) (UniProt P47895); assay: qHTS for Inhibitors of the Aldehyde Dehydrogenase Family (ALDH1A3) Validation screen (AID 2061312); note: nearly all actives have a fitted effect of over 45% in size
# [8] = biological target: Aldehyde dehydrogenase, mitochondrial (Homo sapiens) (UniProt P05091); assay: qHTS for Inhibitors of the Aldehyde Dehydrogenase Family (ALDH2) Primary screen (AID 2061308); note: nearly all actives have a fitted effect of over 55% in size
Structure (SMILES),Potency [1],Potency [2],Potency [3],Potency [4],Potency [5],Potency [6],Potency [7],Potency [8]
Cc1ccc(OCCn2c(CCNC(=O)c3ccc(N)cc3)nc3ccccc32)cc1,10.1 µM (active),0.896 µM (active),7.98 µM (active),inactive,3.18 µM (active),–,–,–
O=c1c2ccccc2nc2sc(Nc3ccc(Sc4ccccc4)cc3)nn12,inactive,12.6 µM (active),4 µM (active),inactive,–,–,–,–
O=C(Nc1cncc(-c2cccc3ccccc23)c1)c1cccs1,inactive,5.62 µM (active),–,inactive,–,20.1 µM (active),–,–
COc1cccc(-c2cc(C(=O)NCC(F)F)c3cnn(C)c3n2)c1,inactive,inactive,–,–,inactive,5.01 µM (active),–,–
CCOc1ccc(NC(=O)Cn2c(Nc3cc(C)cc(C)c3)nc(C)cc2=O)cc1,15.8 µM (active),inactive,–,–,inactive,inactive,–,–
COc1cccc(-n2cc(C(=O)Nc3cccc(C(F)(F)F)c3)c3ccccc3c2=O)c1,inactive,11.2 µM (active),inactive,–,–,–,–,–
CC(C)(C)OC(=O)N1CCN(c2ccc(NCc3ccc(-c4cccc([N+](=O)[O-])c4)o3)cc2)CC1,0.896 µM (active),4 µM (active),–,inactive,14.2 µM (active),inactive,–,–
N#Cc1ccc(-c2ccc(CNc3ccc(N4CCOCC4)cc3)o2)cc1,0.04 µM (active),0.565 µM (active),–,–,7.98 µM (active),15.9 µM (active),–,–
CC(=O)Nc1ccc(Nc2nc3c(S(=O)(=O)c4cccc(Cl)c4)nnn3c3ccsc23)cc1,inactive,inactive,inactive,–,inactive,28.2 µM (active),–,–
Oc1ccc(CNc2ccccc2F)c2cccnc12,2.83 µM (active),inactive,5.65 µM (active),–,2.25 µM (active),inactive,–,–
Oc1ccc(CNc2cccnc2)c2cccnc12,10.1 µM (active),7.98 µM (active),5.65 µM (active),–,4 µM (active),4.49 µM (active),–,–
Cc1cc(-c2nnc3n2CCCCC3)c(C)n1-c1ccccn1,inactive,inactive,–,inactive,–,14.2 µM (active),–,–
O=Cc1ccc(-c2ccc3ncnc(NCc4cccs4)c3c2)o1,11.3 µM (active),inactive,inactive,inactive,–,–,–,–
COc1ccc(-c2nc3cccc(OC)c3c(=O)n2Cc2ccccc2)cc1COc1ccc(NC(C)=O)cc1,28.2 µM (active),2.01 µM (active),–,–,12.7 µM (active),25.1 µM (active),–,–
COc1ccc(-c2nc(CNS(=O)(=O)c3ccc(F)cc3)cs2)cc1,11.2 µM (active),inactive,–,–,inactive,inactive,–,–
O=C(Nc1cccc(C(F)(F)F)c1)c1cccc(C(=O)Nc2cccc(C(F)(F)F)c2)c1,inactive,inactive,–,–,inactive,inactive,–,–
Cc1ccc2c(c1)-c1c(cnn1CC(=O)N1CCN(c3cccc(C(F)(F)F)c3)CC1)CO2,inactive,10 µM (active),inactive,–,inactive,inactive,–,–
COc1cccc(-c2ccc(CN3CCCC(NC(=O)Nc4ccccc4)C3)cc2)c1 (stereo not given),inactive,12.6 µM (active),inactive,–,–,–,–,–
CCOc1ccc(NC(=O)C2CCN(c3cnn(Cc4ccccc4)c(=O)c3)C2)cc1 (stereo not given),inactive,inactive,inactive,–,–,–,–,–
CCOc1cc(CNc2ccc(C(=O)O)cc2)ccc1OCc1ccccc1,2 µM (active),inactive,2.57 µM (active),–,6.47 µM (active),0.199 µM (active),–,–
CO/N=C(/C(=O)N[C@@H]1C(=O)N2C(C(=O)O)=C(Cn3ccc(=N)n3CCO)CS[C@H]12)c1csc(N)n1,inactive,inactive,inactive,inactive,–,–,inactive,–

Structure (SMILES),Potency [1],Potency [2],Potency [3],Potency [4],Potency [5],Potency [6],Potency [7],Potency [8]
CC(C)(C)OC(=O)N1CCN(c2ccc(NCc3cccc(-c4ccc(C#N)cc4)n3)cc2)CC1,0.201 µM (active),0.142 µM (active),–,inactive,8.96 µM (active),inactive,–,–
COc1ccc2c(c1)CCc1sc(NC(=O)c3ccc(Cl)cc3)nc1-2,15.8 µM (active),3.24 µM (active),–,–,4.58 µM (active),16.2 µM (active),–,–
CC(C)(C)OC(=O)N1CCN(c2ccc(NCc3cnc(-c4ccc(C#N)cc4)s3)cc2)CC1,1.79 µM (active),2.83 µM (active),inactive,inactive,11.3 µM (active),–,–,–
CC[C@H](CO)Nc1nc(Nc2cccc(-c3ccccn3)c2)c2ncn(C(C)C)c2n1,inactive,inactive,–,inactive,–,inactive,–,–
O=S(=O)(NCCc1nnc2ccc(SCc3ccc(C(F)(F)F)cc3)nn12)c1ccccc1,inactive,inactive,inactive,–,inactive,25.1 µM (active),–,–
Cc1cc(-c2nnc3n2CCCCC3)c(C)n1-c1cccc(C#N)c1,inactive,inactive,inactive,inactive,–,–,–,–
O=C(Nc1ccc(Cl)c(Cl)c1)Nc1cccc(-c2ccncc2)n1,inactive,inactive,inactive,inactive,inactive,–,–,–
COc1cc(NC(=S)N2CCN(c3cccc(C(F)(F)F)c3)CC2)nc2ccccc12,25.1 µM (active),inactive,7.94 µM (active),inactive,–,–,–,–
Cc1ccc(CCNc2ncnc3onc(-c4ccc(Cl)cc4)c23)cc1,inactive,inactive,inactive,–,inactive,4.47 µM (active),–,–
N#Cc1ccc(-c2ccc(CNc3ccc(N4CCN5CCCCC5C4)cc3)o2)cc1 (stereo not given),0.0252 µM (active),0.449 µM (active),inactive,inactive,8.96 µM (active),–,–,–
COc1ccccc1-c1cc(C(=O)NCc2ccc(C(F)(F)F)cc2)c2cnn(C)c2n1,inactive,inactive,inactive,–,inactive,7.08 µM (active),–,–
O=c1[nH]c2ccc(NCc3ccc(-c4ccccc4F)o3)cc2[nH]1,0.576 µM (active),4.47 µM (active),inactive,–,–,–,–,–
CCc1ccc(CN2CCC(C(=O)Nc3ccc(Oc4cccnc4)cc3)CC2)o1,5.01 µM (active),inactive,–,–,inactive,inactive,–,–
O=C(O)c1ccccc1SC1=NS(=O)(=O)c2ccccc21,inactive,inactive,inactive,inactive,inactive,–,–,–
Cc1ccc2nc3sc(C(=O)N4CCN(C)CC4)cc3cc2c1,inactive,–,10.1 µM (active),–,–,22.5 µM (active),–,inactive
C=CC(=O)N1CCN(C(=O)CNc2cc(-c3ccccc3Cl)c(Cl)cc2OC)CC1,inactive,–,–,inactive,inactive,inactive,inactive,inactive
Cc1ccc(OCCn2c(CCNC(=O)c3ccc([N+](=O)[O-])cc3)nc3ccccc32)cc1,22.5 µM (active),inactive,inactive,inactive,17.9 µM (active),–,–,–
N#Cc1cccc(N2CCN(Cc3ccc(F)c(Cl)c3F)CC2)n1,15.8 µM (active),4.58 µM (active),–,–,14.5 µM (active),–,–,–
Cc1c(C(=O)N(C)CC2CCCO2)[nH]c2c1C(=O)CC(c1ccco1)C2 (stereo not given),inactive,–,12.7 µM (active),–,–,15.9 µM (active),–,inactive
CCc1nc2nc(C)cc(Nc3ccc(Br)cc3F)n2n1,inactive,inactive,inactive,–,inactive,–,–,–
CCCCc1ccc(NC(=O)CSc2nc3ccccc3nc2N2CCOCC2)cc1,inactive,inactive,–,–,inactive,–,–,–

Structure (SMILES),Potency [1],Potency [2],Potency [3],Potency [4],Potency [5],Potency [6],Potency [7],Potency [8]
COc1ccc(C2N(Cc3ccccc3)C(=O)c3ccccc3N2C)cc1COc1ccc(NC(C)=O)cc1 (stereo not given),inactive,10.1 µM (active),–,inactive,–,–,–,–
COc1cc(Nc2nc(-c3ccncc3)nc3ccccc23)ccc1N1CCN(C)CC1,inactive,–,–,–,–,–,–,inactive
Fc1ccc(N2CCN(CCC3OCCc4ccccc43)CC2)cc1 (stereo not given),inactive,inactive,–,–,inactive,–,–,–
O=S1(=O)N=C(Oc2ccccc2Br)c2ccccc21,inactive,inactive,–,inactive,–,–,–,–
Cc1ccnc(NC(=S)N2CCN(C)CC2)c1,inactive,inactive,inactive,–,20.1 µM (active),–,–,–
CCOc1ccc(-c2cc(C(=O)NCCc3ccc(C)cc3)c3ccccc3n2)cc1,inactive,inactive,inactive,–,inactive,–,–,–
COc1cc(N2C(=O)c3ccccc3C2=O)c2ncccc2c1,inactive,inactive,–,–,inactive,–,–,–
C[C@H]1[C@H](/C=C/c2ccc(-c3ccccc3C#N)cn2)[C@@H]2[C@@H](C)OC(=O)[C@@H]2C[C@@H]1C,inactive,–,inactive,inactive,1.27 µM (active),inactive,inactive,inactive
COc1cc2c(cc1O)C(c1ccc(O)cc1)C(C)C(C)C2 (stereo not given),inactive,–,–,–,–,–,–,inactive
CC1(NC(=O)c2ccc(C#Cc3cccc(F)c3)cn2)COC1,inactive,–,inactive,inactive,inactive,inactive,inactive,inactive
CCOc1ccc(NC(=O)CSc2nc3ccccc3nc2N2CCOCC2)cc1,inactive,inactive,–,–,inactive,–,–,–
COc1cc(O)c(C(CC(=O)N2CCCC(CN3CCCCC3)C2)c2ccc3c(c2)OCO3)c(OC)c1 (stereo not given),inactive,–,–,–,–,–,–,inactive
OCc1ccc(-c2ccc3ncnc(N4CCOCC4)c3c2)o1,11.3 µM (active),1 µM (active),–,inactive,3.18 µM (active),–,–,–
Cc1cc(-c2nnc3n2CCCCC3)c(C)n1-c1ccc(Br)cc1,inactive,inactive,–,inactive,12.7 µM (active),–,–,–
CN1CCN(c2nn3c(=O)c4ccccc4nc3s2)CC1,inactive,–,–,–,–,8.96 µM (active),–,inactive
O=C(Nc1cccc(-c2nc3cc(Cl)ccc3o2)c1)c1cc([N+](=O)[O-])ccc1N1CCOCC1,inactive,inactive,inactive,–,inactive,–,–,–
CC(=O)N1CCN(c2ccc(NCc3ccc(C)cc3)cc2)CC1,inactive,–,11.3 µM (active),–,–,22.5 µM (active),–,inactive
CC(=O)c1ccc(N2CCN(C(=O)Nc3ccc(C(C)C)cc3)CC2)cc1,inactive,inactive,–,–,3.24 µM (active),–,–,–
Cc1ccc(C(=O)NC2CCN(Cc3cccc(-c4cccc(C)c4)c3)CC2)cc1,inactive,inactive,inactive,–,inactive,–,–,–
